# Screening data (PubChem)
# A1 inh = caspase 3/7 activation in MEF A1-2A-BIM cells, primary screen, A1 inhibitor project, cell-based, luminescence, HTS; Caspase-Glo 3/7 luminescence, 3 h; percent of clofoctol response, vehicle zero; caspase activation, % (concentration not given with the values); 330,000 tested, 0.066% active; AID 2462, 2010;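 active means over half of replicate activation scores above 10%, or exactly half above 10 with the replicate mean above 10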
# NLRP3 yeast inh = NALP3 inflammasome inhibitors in reconstituted yeast, primary screen, luminescence, uHTS; Yeast reconstituted NLRP3/ASC/caspase-1, beta-gal luminescence, 24 h; inhibition, % at 10 µM; 330,000 tested, 0.39% active;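 active means inhibition of 50% or more; inactive means inhibition below 50%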;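 further: plate controls were induced DMSO wells for no effect and uninduced yeast grown without galactose for full effect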
# CHT PAM = CHT positive allosteric modulators, primary screen, cell-based, membrane potential dye, choline EC20; 310,000 tested, 0.49% active; AID 488977, 2010; High affinity choline transporter 1 (Homo sapiens), Q9GZV3; B-score at 10 µM; CHT-expressing cells; stronger effect = higher value; LV-AA mutant CHT in HEK293 cells;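 active means initial fluorescence not abnormally high and integrated response B-score, plate-corrected, over 3 SD above library mean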
# Target sequence (Q9GZV3 whole entry, looked up): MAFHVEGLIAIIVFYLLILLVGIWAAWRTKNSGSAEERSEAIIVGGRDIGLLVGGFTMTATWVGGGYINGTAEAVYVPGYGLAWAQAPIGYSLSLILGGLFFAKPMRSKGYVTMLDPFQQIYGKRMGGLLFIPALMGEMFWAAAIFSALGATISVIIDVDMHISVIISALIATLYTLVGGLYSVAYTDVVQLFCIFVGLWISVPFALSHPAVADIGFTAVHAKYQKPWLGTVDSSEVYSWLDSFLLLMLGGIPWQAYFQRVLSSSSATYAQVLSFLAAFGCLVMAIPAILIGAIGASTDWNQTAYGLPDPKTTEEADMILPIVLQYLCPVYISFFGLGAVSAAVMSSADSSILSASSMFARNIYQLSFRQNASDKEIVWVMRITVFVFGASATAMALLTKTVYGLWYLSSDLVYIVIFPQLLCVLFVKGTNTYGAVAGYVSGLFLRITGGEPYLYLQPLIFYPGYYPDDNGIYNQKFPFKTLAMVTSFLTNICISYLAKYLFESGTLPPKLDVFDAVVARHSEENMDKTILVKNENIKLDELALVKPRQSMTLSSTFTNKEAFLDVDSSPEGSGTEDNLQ
# SUMO Mot1 rescue = yeast Mot1-301 growth rescue at high temperature, primary screen, SUMOylation pathway inhibitor project, S. cerevisiae, ATP luminescence, 38.5C. S. cerevisiae Mot1-301 growth rescue; percent above DMSO median, 100 means doubled. growth rescue, % at 18.8 µM. 320,000 tested, 1% active. AID 2716, 2010;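 active means every valid replicate shows activation above 250% relative to neutral control wells; inactive means the rest, any valid replicate at or below 250%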;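 further: OY570 slx delta 5 strain wells were the positive control but not used for scaling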
# NALP1 inh = NALP1 inflammasome inhibitors in reconstituted yeast, colorimetric, S. cerevisiae, triplicate retest; S. cerevisiae NALP1/ASC/caspase-1 growth, X-gal OD620, 72 h; inhibition, % at 10 µM; 280,000 tested, 0.61% active; AID 2071, 2009; in the data active means inhibition mostly above about 24%, no sharp cut-off; inactive means mostly below about 32%
# CHT block = inhibitors of human choline transporter CHT; CHT-expressing cells, membrane potential dye, choline response; stronger effect = lower value; 310,000 tested, 0.86% active; B-score at 10 µM; High affinity choline transporter 1 (Homo sapiens), Q9GZV3;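 active means B-score over 3 SD under the library average, and starting fluorescence ratio not unusually high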;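 further: choline stimulus applied at its EC90 after an EC20 pre-addition; B-score computed on integrated fluorescence ratio after choline addition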
# Mot1 SUMO dose = growth restoration of Mot1-301 yeast on galactose, dose response, SUMO pathway inhibitor project, whole organism, S. cerevisiae, ATP luminescence, cherry-picked samples; 2,300 tested, under 10 active; shares compounds with SUMO Mot1 rescue; S. cerevisiae Mot1-301 galactose growth, 24 h; -100 = growth of slx-deleted rescue strain; AID 493004, 2010; growth activity, percent, % at 42 µM;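 active means Signal drops as the depositor expects, and the fitted half-maximal dose is no more than ten times the top valid tested dose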;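 further: more negative values mean stronger growth rescue toward the control strain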
# Active calls of the source: *; i = inactive; / = no result shown; + = active, no number. Hits are enriched below; roughly 3% of the tested compounds scored in any of these assays.
SMILES,A1 inh,NLRP3 yeast inh,CHT PAM,SUMO Mot1 rescue,NALP1 inh,CHT block,Mot1 SUMO dose
CCN(C(=O)c1nn(-c2ccc(OC)cc2)c(=O)c2c1c1ccccc1n2C)c1ccc(OC)cc1,1,-8,i,12,7,i,/
Cc1ccccc1C(=O)NNC(=O)/C=C\C(=O)O,1,-16,i,792*,10,i,0
O=C(OCc1nc2ccsc2c(=O)[nH]1)c1ccco1,-1,15,i,651*,/,i,0
CCN(C(=S)NCCOC)c1cccc2ccccc12,0,5,i,418*,-11,i,1
COc1c(C=O)cc2c3c1CCCN3CCC2,0,22,i,71,17,i,/
Cc1ccc(N(C(=O)CNC(=O)c2ccco2)C(C(=O)NC2CCCC2)c2cccnc2)c(C)c1 (centres undefined),0,7,i,0,-8,i,/
COc1cc(OC)c2c(-c3ccccc3)cc(=O)oc2c1C(CCN1CCCC(C)C1)c1ccc2c(c1)OCO2 (centres undefined),0,32,i,-12,10,i,/
Cc1ccc(NC(=O)C2CCN(S(=O)(=O)c3ccc4c(c3)OCCO4)CC2)nc1,0,1,i,-2,/,i,/
CC(=O)Nc1ccc(/C(C)=N/NC(=O)c2ccncc2)cc1,-1,13,i,+,-7,i,0
CCOC(=O)N1CCN(c2nnnn2-c2ccccc2)CC1,1,9,i,366*,/,i,0
COc1ccc(CC2(C)OC(c3ccccc3)=NN2C(C)=O)cc1 (centres undefined),1,18,i,-13,16,i,/
O=C(Nc1ccc2c(c1)CCCN2C(=O)c1cccs1)c1cccc(F)c1,-2,15,i,566*,36,i,-1
Cn1c(=O)n(C)c2cc(N3CCOCC3)c(NC(=O)c3cccc(Cl)c3)cc21,2,15,i,7,16,i,/
O=C(Nc1ccccc1-c1nc2ccccc2s1)c1cccnc1,-1,-8,i,-18,17,i,/
Cc1ccc(C(=O)/C=C/Nc2ccccc2C(N)=O)cc1,1,13,i,481*,2,i,0
Oc1ccccc1/C=N/Nc1cc(N2CCCC2)nc(N2CCCC2)n1,-1,15,i,-1,24,i,/
CC(=O)N1N=C(c2ccc(C(C)(C)C)cc2)OC1(C)C,0,4,i,536*,31,i,0
O=C1NC2(CCCCO2)CO1 (centres undefined),0,-18,i,661*,12,i,0
CCOC(=O)C(C)(C)Sc1nc2c(cnn2-c2ccc(F)cc2)c(=O)[nH]1,-1,2,i,178,-25,i,/
CC1=C(C(=O)OCc2ccccc2)C(c2cccc(F)c2)NC(=O)N1 (centres undefined),-2,10,i,611*,20,i,0
COc1cc(/C=C(\C#N)c2nc3ccccc3o2)ccc1O,-5,48,i,-22,16,i,/
COc1ccc(CN2CC(=O)N(c3ccccc3C)C2=S)cc1OC,1,10,i,672*,13,i,-1
Cc1sc2ncnc(N3CCC(C(=O)NNC(=O)COc4ccccc4F)CC3)c2c1C,0,14,i,422*,/,i,0
Cc1cccc(NC(=O)CS(=O)CC(=O)Nc2cnc3ccccc3c2)c1C (centres undefined),0,3,i,-7,24,i,/
